# Compound activity: PubChem, several laboratories
# Sampled rows, rich in hits. Any-hit rate of the full collection: about 5.2%.
# NadD block = inhibitors of S. aureus NadD, primary screen, biochemical, colorimetric, uHTS; Nicotinate-nucleotide adenylyltransferase NadD (Staphylococcus aureus N315); inhibition, % at 20 µM; actives 0.78% (n = 360,000); purified NadD enzyme, colorimetric absorbance read-out; in the data active = inhibition above about 26%
# SMARCA2 act = SMARCA2 (BRM) function activators, primary screen, cell-based, luminescence, high throughput; MG213 cells, MMTV-luciferase reporter, dexamethasone, overnight; activation, % at 9.1 µM; actives 1% (n = 370,000); in the data active = activation above about 7.8%;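 also: 0% = vehicle wells and 100% = reference activator wells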
# SKN-1 inh = suppressors of acrylamide-induced Pgst-4::GFP reporter in worms, primary screen, SKN-1 inhibitor project, whole organism, uHTS, GFP/RFP fluorescence ratio, strain VP596; actives 0.49% (n = 360,000); C. elegans VP596 Pgst-4::GFP/RFP ratio, 24 h; inhibition, % at 21.8 µM;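 active = interference check ratio from 0.5 to 1.5 plus GFP to RFP signal ratio inhibition reaching or exceeding a fixed threshold, cut at about 30% in these data, passing the limit was not always enough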
# NR3A LBD binder = binders of NR3A ligand-binding domain, primary screen, biophysical, differential scanning fluorimetry, uHTS; AID 1259313, 2017; Tm shift relative to glycine control, % at 25 µM; actives 2.5% (n = 340,000); NR3A LBD differential scanning fluorimetry, Tm shift; 0% = protein alone, 100% = glycine-bound protein; Glutamate receptor ionotropic, NMDA 3A (GRIN3A) ligand-binding domain;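 active = melting temperature shift of at least 10% of the positive control shift, at one fixed dose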
# Vif imaging = HIV Vif self-association inhibitors, primary screen, imaging, HEK293T, single point | HEK293T cells, Vif self-association by quenched fluorescence, 24 h | inhibition, % at 7.49 µM | actives 0.35% (n = 340,000) | AID 602346, 2012; in the data active = inhibition above about 50%, passing the limit was not always enough; inconclusive = no clear call, values can overlap the other calls; inactive = below about 31%
# esBAF inh = Bmi1 luciferase reporter increase in mESCs, primary screen, esBAF inhibitor project, mouse ES cells, Bmi1 luciferase knock-in, single point | AID 602393, 2012 | actives 2% (n = 350,000) | reporter increase, % at 12.5 µM | 24 h; 100% = twice the neutral-well signal; in the data active = activation above about 40%; inconclusive = no clear call, values can overlap the other calls;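 also: 0% = median of the plate's neutral control wells and 100% = double that signal; a rise in the Bmi1 reporter signal indicates esBAF inhibition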
# The depositor's hits bear a star; i = inactive; ? = inconclusive; nt = no result shown.
SMILES,NadD block,SMARCA2 act,SKN-1 inh,NR3A LBD binder,Vif imaging,esBAF inh
COc1ccc(S(=O)(=O)Nc2ccc3c(c2)C(=O)N([C@H](C)CO)C[C@H](C)[C@@H](CN(C)C(=O)Nc2ccc4c(c2)OCO4)OCCCC[C@@H](C)O3)cc1,nt,nt,nt,nt,nt,-4.0
CCc1nnc(NS(=O)(=O)c2ccc(N=Cc3c(C)[nH]n(-c4cccc(Cl)c4)c3=O)cc2)s1,29.8,-0.8,1.5,20.1*,-13.7,nt
Cc1ccc(Nc2nc(N)nc(CN3CCN(Cc4ccc5c(c4)OCO5)CC3)n2)cc1Cl,6.8,-4.9,8.9,-3.6,-13.9,-0.8
Cc1noc(C)c1NC(=O)N(C)C[C@@H]1Oc2ccc(NS(=O)(=O)c3ccccc3)cc2CC(=O)N([C@H](C)CO)C[C@@H]1C,nt,nt,nt,nt,nt,4.0
C[C@@H]1CCCCO[C@@H](CN(C)Cc2ccncc2)[C@H](C)CN([C@H](C)CO)C(=O)c2cc(NC(=O)Nc3cccc4ccccc34)ccc2O1,nt,nt,nt,nt,nt,-4.6
COC(=O)c1nc(NC(=S)NC(=O)c2cccs2)sc1C,0.3,0.2,6.7,-0.3,-5.1,33.6
O=C(N/N=C/c1c[nH]c2ccccc12)c1cccc(O)c1,-1.4,0.7,-1.5,25.7*,-5.5,51.3
COC1=C(Nc2ccc(C)cc2)C(=O)c2ccccc2C1=O,-5.0,1.5,9.3,1.3,3.3,nt
O=C(Nc1nc2ccc(F)cc2s1)c1cccc(S(=O)(=O)N2CCc3ccccc32)c1,21.7,-2.7,10.7,14.3*,-13.0,20.3
O=C(NCCCN1CCN(c2ccccc2F)CC1)Nc1ccc(F)cc1,-9.3,2.8,26.1,0.1,-4.3,5.6
C[C@H](NS(=O)(=O)c1ccc2c(c1)OCCCO2)C(=O)N1CCN(Cc2ccccc2)CC1,4.4,-3.6,10.3,1.8,-2.0,nt
C[C@H](NC(=O)[C@H]1[C@H](CO)[C@H]2Cn3c(cccc3=O)[C@H]2N1CC1CCCC1)c1ccccc1,nt,nt,nt,nt,nt,-1.1
CNC[C@H]1Oc2c(NC(=O)Nc3c(C)noc3C)cccc2C(=O)N([C@H](C)CO)C[C@@H]1C,nt,nt,nt,nt,nt,-2.5
CC(C)NC(=O)Nc1cccc2c1O[C@@H](CN(C)C(=O)NC(C)C)[C@@H](C)CN([C@@H](C)CO)C2=O,nt,nt,nt,nt,nt,-5.2
CCCc1cn(CC[C@@H]2CC[C@H](NC(=O)C3CC3)[C@H](CO)O2)nn1,nt,nt,nt,nt,nt,-1.1
O=C(Nc1ccc(OC(F)(F)F)cc1)Nc1cccnc1,-1.1,1.6,-5.2,10.9*,3.3,17.4
O=C(Cc1ccccc1)N[C@@H]1C=C[C@@H](CC(=O)N2CCOCC2)O[C@@H]1CO,nt,nt,nt,nt,nt,-2.2
Cc1ccc(C(=O)Nc2nc(-c3ccco3)c(-c3ccco3)s2)o1,30.6*,0.0,-0.4,-0.9,-13.5,6.7
CCCc1nn(C)c(C(=O)Nc2cccc3ccccc23)c1Cl,-2.9,-0.3,8.7,11.9*,-8.7,nt
CCC(=O)N1CCCCN2[C@H](CO)[C@@H](c3ccc(-c4cccc(C#N)c4)cc3)[C@H]2C1,nt,nt,nt,nt,nt,2.5
CCCCNc1c(-c2ccc(SC3CCCCC3)cc2)nc2ccccn12,1.5,7.9*,-5.6,-9.9,-8.5,25.5
CCN(CC)CCOc1ccc(Br)cc1,-2.8,-1.3,7.4,-1.5,6.3,-2.3
COc1ccc(CCNC(=O)C/C(C)=N/NC(=O)C23CC4CC(CC(C4)C2)C3)cc1OC,5.0,1.9,5.0,29.9*,-1.3,nt
COCCn1c(=NC(=O)C2COc3ccccc3O2)sc2cc(S(N)(=O)=O)ccc21 (stereo not given),-2.2,-1.6,6.8,17.1*,nt,2.3
Cn1ncc2c(Nc3cccc(Cl)c3)nc(Nc3cccc(Cl)c3)nc21,0.5,-1.1,14.9,31.1*,1.0,5.0
SMILES,NadD block,SMARCA2 act,SKN-1 inh,NR3A LBD binder,Vif imaging,esBAF inh
CN(C)c1ccc(/C=C(\C#N)C(=O)Nc2nc3c(s2)CCN(Cc2ccccc2)C3)cc1,32.6*,0.9,45.3*,-2.8,i,10.4
CNC(=O)C1CCN(S(=O)(=O)c2c(C)noc2/C=C/c2ccc(C)cc2)CC1,-4.3,-1.0,13.9,79.3*,8.9,3.7
COc1ccc(OCc2cc(C(=O)N3CCC(OC)CC3)no2)c2ccccc12,2.8,1.8,21.0,-2.2,12.3,69.7*
COCC(=O)Nc1ccc2c(c1)C(=O)N(C)[C@H]1CC[C@@H](CC(=O)NCC3CC3)O[C@H]1CO2,nt,nt,nt,nt,nt,-3.3
CCN1[C@@H]2c3ccc(-c4cccc(F)c4)c(=O)n3C[C@H]1[C@H](CO)[C@H]2C(=O)NCCCN(C)C,nt,nt,nt,nt,nt,-4.7
O=C1/C(=C\c2ccccn2)SC(=S)N1c1ccc(S(=O)(=O)Nc2nccs2)cc1,44.0*,-2.2,7.9,0.5,-4.2,nt
CCCOC1CCCN(C(=O)c2cc(COc3ccc(F)c(F)c3)on2)C1 (stereo not given),-1.4,1.4,-6.2,0.1,-2.4,47.1*
COc1ccc(NC(=O)Nc2cccc3c2O[C@@H](CN(C)Cc2ccncc2)[C@@H](C)CN([C@@H](C)CO)C3=O)cc1,nt,nt,nt,nt,nt,0.1
C[C@H](CO)N1C[C@H](C)[C@H](CN(C)Cc2ccc(-c3ccccc3)cc2)OCc2cnnn2CCCC1=O,nt,nt,nt,nt,nt,5.3
Cc1nc2ccc(NC(=O)c3cc([N+](=O)[O-])cc([N+](=O)[O-])c3Cl)cc2s1,33.8*,-2.3,5.1,17.9*,11.0,nt
O=C(Nc1cccnc1)c1ccc(Oc2ccccc2)cc1,-2.2,-0.5,1.5,0.6,0.8,53.6*
O=C(Nc1ccc(Cl)cc1)Nc1nc(-c2ccccc2)cs1,-1.2,-3.4,1.7,11.5*,-6.3,nt
COc1c(Br)cc(Br)cc1/C=N/NC(=O)c1ccncc1,-5.3,-0.5,4.8,-0.8,-0.4,nt
Cc1cccc(C(C(C(=O)c2ccccc2)N2CCOCC2)N2CCOCC2)c1 (stereo not given),-2.8,-2.9,11.8,4.7,10.6,3.9
COc1ccc(-c2ccc([C@@H]3[C@H](C#N)N(C(=O)NC4CCCC4)[C@H]3CO)cc2)cc1,nt,nt,nt,nt,nt,2.9
[O-][n+]1c(/C=C/c2ccccc2)ccc2ccccc21,0.9,5.1,19.2,18.7*,-1.5,0.7
O=C(O)c1cc2c(s1)-c1ccccc1OC2,-1.8,2.5,-30.3,-1.7,2.4,18.5
Cn1c(CNC(=O)CCNC(=O)c2cccc(Cl)c2)cc(=O)n(C)c1=O,1.9,-4.2,2.6,12.5*,-3.3,4.9
COc1ccc(-n2nc3c(c2NC(=O)c2ccc(S(=O)(=O)N4CCOCC4)cc2)CS(=O)(=O)C3)cc1,-4.7,-3.1,-0.6,0.6,-4.7,nt
CCOc1ccc2nc(NC(=S)NCc3ccccc3)sc2c1,-3.0,-1.4,7.1,18.6*,2.1,8.6
COc1ccc(NC(=O)N(C)C[C@H]2Oc3ccc(NC(=O)NC4CCCCC4)cc3CC(=O)N([C@H](C)CO)C[C@H]2C)cc1,nt,nt,nt,nt,nt,-0.9
CS(=O)(=O)c1ncc(Cl)c(C(=O)Nc2ccc(OC(F)F)cc2)n1,-0.6,nt,-12.4,2.4,53.8*,-35.0
